Measured values from PubChem BioAssay (NCI).
The panel holds about 79,000 compounds, 15% with a hit somewhere; the sample as a whole holds those more often. Cut-off read from the data, not from the text of the source: active = growth inhibition above about 70%; inactive = the rest.

How the values were obtained:
[1] = NCI Yeast Anticancer Drug Screen. Data for the rad50 strain (AID 155);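 note: 0% = growth of vehicle-only cultures of the same strain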; details: S. cerevisiae rad50 strain growth inhibition; at 50.0 µM; stronger effect = higher value
Outline: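 Compounds were tested on a yeast strain with an engineered DNA damage repair alteration; the reported value is growth inhibition normalised to vehicle treatment.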

[2] = NCI Yeast Anticancer Drug Screen. Data for the mec2-1 strain (AID 157); details: S. cerevisiae mec2-1 strain, at 50.0 µM, stronger effect = higher value
Outline: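 Compounds were applied to mec2-1 yeast cells. Their growth was then compared with that of vehicle-treated cultures to give growth inhibition.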

[3] = NCI Yeast Anticancer Drug Screen. Data for the sgs1 mgt1 strain (AID 161);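 note: 0% = growth of cultures given vehicle only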; details: S. cerevisiae sgs1 mgt1 strain, at 50.0 µM, stronger effect = higher value
Outline: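 Yeast cells carrying a defined DNA-repair defect were exposed to test compounds. Growth inhibition was measured relative to vehicle-treated controls.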

[4] = NCI Yeast Anticancer Drug Screen. Data for the cln2 rad14 strain (AID 165);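 note: 0% = growth equal to vehicle treated cultures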; details: S. cerevisiae cln2 rad14 strain, at 50.0 µM, stronger effect = higher value
Outline: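 Strain: cln2 rad14 yeast, altered in cell cycle control and DNA damage repair. Read-out: growth inhibition vs vehicle.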

[5] = NCI Yeast Anticancer Drug Screen. Data for the bub3 strain (AID 167); details: S. cerevisiae bub3 mutant strain, at 50.0 µM, stronger effect = higher value
Outline: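 Growth of a checkpoint-deficient yeast mutant is measured after compound exposure. Values represent inhibition relative to vehicle.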

[6] = NCI Yeast Anticancer Drug Screen. Data for the mlh1 rad18 strain (AID 175); details: S. cerevisiae mlh1 rad18 strain growth inhibition; at 50.0 µM; stronger effect = higher value
Outline: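 A repair-deficient yeast strain is exposed to test compound, and growth is scored relative to vehicle-treated controls.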

Measured: growth inhibition

CN=c1ncc2nc(-c3ccccc3)c(-c3ccccc3)n(C)c-2n1
inactive: [1] -8.2% | [2] -5.9% | [3] -7.45% | [4] -42% | [5] -3.85% | [6] -24.4%

CCOC(=O)c1nc2c(C)nc(N)nc2[nH]c1=O
inactive: [1] -0.35% | [2] -1.2% | [3] -12% | [4] -32.1% | [5] -5.6% | [6] -3.1%

O=C1CN(c2ccccc2)C(=O)CN1CCN1CC(=O)N(c2ccccc2)CC1=O
inactive: [1] -34% | [2] 14.8% | [3] -4.5% | [4] -2.3% | [5] -31.5% | [6] -8.6%

CN1C/C(=C\c2ccco2)c2nc(N)nc(-c3ccco3)c2C1
inactive: [1] -6.15% | [2] -3.35% | [3] 8.9% | [4] 35.5% | [5] 6.85% | [6] -4.15%

Cc1cc(=O)oc2c1ccc1occc(=O)c12
inactive: [1] -16.6% | [2] 10.4% | [3] -10.3% | [4] 4.95% | [5] 11.9% | [6] -11%

CN(C)CC1CCCC/C1=N/O (stereo unspecified)
inactive: [1] 0.5% | [2] -6.75% | [3] -9.4% | [4] -17.5% | [5] 2.55% | [6] -5.15%

CCOC(=O)C(CO)NC(=O)c1cnc2ccccc2c1 (stereo unspecified)
inactive: [1] 16.4% | [2] 1.65% | [3] 13.1% | [4] -29.8% | [5] -30.4% | [6] 12.8%

CCCCOC(C)OCCCC
inactive: [1] 9.3% | [2] -6.35% | [3] -3.4% | [4] 5.2% | [5] 5.65% | [6] -17%

CC(C)OC(=O)N[C@@H]1c2ccccc2CC[C@H]1I
inactive: [1] 24.5% | [2] 5.8% | [3] 19.3% | [4] -36.5% | [5] 24.7% | [6] 3.55%

CC(O)c1ccc(N=NN(C)C)cc1 (stereo unspecified)
inactive: [1] -2.5% | [2] 2.75% | [3] -3.15% | [4] -1.55% | [5] 0% | [6] 21.2%

O=C(O)CCC1CCc2cccc(OCC(=O)O)c2C1=O (stereo unspecified)
inactive: [1] 2% | [2] -4.3% | [3] -16.2% | [4] 23.5% | [5] -4.4% | [6] -11.7%

COc1cccc(CCNc2ccncc2N)c1
inactive: [1] -22% | [2] -23.7% | [3] -24.6% | [4] -52.2% | [5] -29.1% | [6] 12.9%

N#C/C(=C/c1cccs1)c1ccc(Cl)cc1
inactive: [1] -4.6% | [2] -15.2% | [3] -11.8% | [4] -21.1% | [5] -16.1% | [6] 1.85%

CC(C)CC(C)(O)C(N)=O (stereo unspecified)
inactive: [1] -5.15% | [2] -7.55% | [3] -29% | [4] -21.8% | [5] 0.35% | [6] -4.95%

Nc1nnc(-c2cccc(-c3nnc(N)o3)c2)o1
inactive: [1] -13.5% | [2] -24.6% | [3] -9.8% | [4] -41.4% | [5] -6.5% | [6] -15.1%

COc1ccc(NC(=O)c2oc3cc(O)ccc3c(=O)c2C)c([N+](=O)[O-])c1
inactive: [1] 0.65% | [2] -1.8% | [3] 11.5% | [4] 11.9% | [5] -15.2% | [6] 2.2%

CC1(C)OCC2OC(n3cnc4c(N)nc(Cl)nc43)C(OS(C)(=O)=O)C2O1 (stereo unspecified)
inactive: [1] 3.75% | [2] 16.9% | [3] -13.2% | [4] 8.7% | [5] 4.15% | [6] 30%

Cc1cc(C)c(CSc2cc(N)nc(N)c2N)c(C)c1
inactive: [1] 15.4% | [2] 9.3% | [3] 1.25% | [4] 5.9% | [5] 6.9% | [6] 48.2%

COC(=O)/C=C/c1ccc2c(c1)CCC2
inactive: [1] -35.5% | [2] -30.9% | [3] -13.8% | [4] 14.6% | [5] 31.7% | [6] -1.35%

Nc1nnc(N)c2nc(-c3ccccc3)c(-c3ccccc3)nc12
inactive: [1] 10.4% | [2] 16.4% | [3] 28.1% | [4] -14.8% | [5] 8.15% | [6] 20.9%

CN(C(=O)CCC(=O)O)c1ccccc1C(=O)O
inactive: [1] 0.2% | [2] -2.35% | [3] 11% | [4] -5.75% | [5] 0.85% | [6] -15.9%

CC(C)(C)N/N=C(\C(=O)Nc1cccc(Cl)c1)C1C(=O)Nc2ccccc2S1=O (stereo unspecified)
inactive: [1] -31.1% | [2] -43.8% | [3] -24.6% | [4] 10.7% | [5] -11.2% | [6] 8.75%

CN(CCCn1ccnc1[N+](=O)[O-])CCCn1ccnc1[N+](=O)[O-]
inactive: [1] -28.1% | [2] -12.6% | [3] -0.35% | [4] 3.85% | [5] -5.05% | [6] 11.6%

CC(C)(C)c1cc[n+](C[n+]2ccc(C(C)(C)C)cc2)cc1
inactive: [1] 4.8% | [2] -12.2% | [3] -0.45% | [4] -13.4% | [5] -22.9% | [6] -5%

Oc1cc2c(cc1O)C1c3ccc(O)c(O)c3OCC1(O)C2 (stereo unspecified)
inactive: [1] 21.9% | [2] 13% | [3] 22.7% | [4] -1% | [5] 9.4% | [6] 22.4%

CCOC(=O)/C(Cc1ccccc1[N+](=O)[O-])=N/O
inactive: [1] 6.7% | [2] 2.85% | [3] 8.65% | [4] -13.4% | [5] 12.3% | [6] 26.6%

CC12CCC(C/C1=N\O)C2(C)CBr (stereo unspecified)
inactive: [1] 13.4% | [2] -2.15% | [3] -4.35% | [4] -1.1% | [5] -2.3% | [6] 5.1%

O=C(O)CCSc1nc2c(=O)[nH][nH]c(=O)c2n1Cc1ccccc1
inactive: [1] 7.2% | [2] -13.2% | [3] 7.05% | [4] -53.1% | [5] -0.75% | [6] 9.7%

c1ccc(C2=C(c3ccccc3)C2c2ccccc2)cc1
inactive: [1] 10.8% | [2] -8.95% | [3] -4.5% | [4] -21.1% | [5] -2.15% | [6] 7.15%

NC1=NC(c2ccccc2)C2=C(N1)C(=O)N(Cc1ccccc1)C2 (stereo unspecified)
inactive: [1] 5.65% | [2] -6.25% | [3] -0.8% | [4] -18.9% | [5] -16.8% | [6] 3.15%

Cc1nnc(-n2nc(-c3ccc(Cl)cc3)cc2N)[nH]c1=O
inactive: [1] 54% | [2] 12.1% | [3] 22.4% | [4] 12.8% | [5] 23.4% | [6] 34%

CCN(CC)Cc1cc(C(C)(C)CC)cc(-c2ccccc2)c1O
inactive: [1] -11.2% | [2] -33.6% | [3] -12.6% | [4] -24.9% | [5] 8.5% | [6] -4.1%

COC(=O)c1c2cccccc-2c(C(=O)OC)c1N
inactive: [1] 15% | [2] 17.9% | [3] 28.8% | [4] -24.8% | [5] 36% | [6] 42.6%

NC(Cc1ccccc1)(C(=O)O)C(=O)O
inactive: [1] -12.7% | [2] 1.45% | [3] -11.4% | [4] -31.8% | [5] -22.1% | [6] 15.7%

COc1cccc(C2c3cc4c(cc3OC(C)(O)C2C)OCO4)c1OC (stereo unspecified)
inactive: [1] 22.6% | [2] 4.05% | [3] 39.5% | [4] 13.9% | [5] 24.8% | [6] 21.6%

CCOC(=O)C(C)(C)Oc1ccc2c(C)c(-c3ccc(Cl)cc3)c(=O)oc2c1
inactive: [1] -1.7% | [2] -26.4% | [3] -1.25% | [4] -41.2% | [5] -47.6% | [6] -10.9%

CCN(CC)Cc1ccc([NH-])c([NH-])c1.CCN(CC)Cc1ccc([NH-])c([NH-])c1.[Cl][Pt+2][Cl].[Cl][Pt+2][Cl].[Cl][Pt+2][Cl]
inactive: [1] 27.4% | [2] 36.6% | [3] 35.6% | [4] 25.6% | [5] 29.2% | [6] 48.5%

OCC1C2C=CC1CC2 (stereo unspecified)
inactive: [1] -1.4% | [2] -1.8% | [3] 15.2% | [4] -0.85% | [5] 11.7% | [6] -2.7%

CC1OC(OC2C(O)C(OCCc3ccc(O)c(O)c3)OC(CO)C2OC(=O)/C=C/c2ccc(O)c(O)c2)C(O)C(O)C1O (stereo unspecified)
inactive: [1] 4.75% | [2] -9.8% | [3] -3% | [4] 8.25% | [5] -2.7% | [6] 20.8%

O=c1c2ccccc2[nH]c2c(O)ccc(O)c12
inactive: [1] 18.3% | [2] -1.65% | [3] 6.55% | [4] 7.65% | [5] -1.55% | [6] 12.7%

CCOc1ccc(/C=C(\NC(=O)c2ccccc2)C(=O)Nc2ccccc2)cc1OC
inactive: [1] 4.8% | [2] -12.6% | [3] -4.45% | [4] -25.6% | [5] -0.15% | [6] 2.1%
